The source of these data is PubChem BioAssay (NCI).

Each structure is given as a SMILES string. The panel holds about 83,000 compounds, 20% with a hit somewhere; the sample as a whole holds those more often.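 Activity criterion: percent growth below 10, measured after cells in 96-well plates were exposed to a single compound concentration for 48 hours.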 A number with no mark means an inactive call. Calls of active or inactive are those of the source.

Test systems include SR leukemia; RPMI-8226 leukemia; OVCAR-8 ovarian; OVCAR-5 ovarian; OVCAR-4 ovarian; SK-OV-3 ovarian; IGROV1 ovarian; OVCAR-3 ovarian; HS 578T breast; NCI/ADR-RES ovarian.
Assay in all cases: NCI-60 one-dose screen, 48 h (100 = growth as untreated, 0 = no growth, -100 = all killed)
Common to all, as to settings: 10 µM unless noted

Consider `COc1ccc2nc(-c3ccc(Cl)cc3)cc(-c3nnc(SCC(=O)Nc4ccc(C(C)=O)cc4)n3-c3ccccc3)c2c1`, for which the growth in the assay on SR leukemia was 83.7%; in the assay on RPMI-8226 leukemia it was 104%; with OVCAR-8 ovarian it was 102%; with OVCAR-5 ovarian, 96.4%; in the assay with OVCAR-4 ovarian, 93.7%; in the assay with SK-OV-3 ovarian it was 93.9%. For the same molecule, the growth in the assay with IGROV1 ovarian was 107%; in the assay on OVCAR-3 ovarian it was 96.8%; in the assay with HS 578T breast it was 99.5%; with NCI/ADR-RES ovarian it was 95.2%.

For the molecule `O=C(N/N=C/c1cccc(O)c1O)c1ccccc1`, the growth in the assay on SR leukemia is 18.2%; in the assay with RPMI-8226 leukemia, 32.1%; with OVCAR-8 ovarian, 4.99% (active); in the assay with OVCAR-5 ovarian it was 30.1%; in the assay with OVCAR-4 ovarian, 4.38% (active); in the assay with SK-OV-3 ovarian it was 41.2%. For the same molecule, the growth is 6.87% (active) with IGROV1 ovarian, 16.2% in the assay with OVCAR-3 ovarian, 66.1% in the assay on HS 578T breast and 11% in the assay on NCI/ADR-RES ovarian.

For the molecule `COc1cc2c(cc1OC)C(CC1(O)CCCCC1)N(S(=O)(=O)c1ccc(C)cc1)CC2` (stereo not given), the growth in the assay with SR leukemia was -10.4% [100 µM] (active); with RPMI-8226 leukemia it was 16.7% [100 µM]; in the assay with OVCAR-8 ovarian, 26.8% [100 µM]; with OVCAR-5 ovarian it was 76.2% [100 µM]; with OVCAR-4 ovarian, 25.4% [100 µM]; in the assay on SK-OV-3 ovarian, 80% [100 µM]. Further, the growth in the assay on IGROV1 ovarian was 53.6% [100 µM]; in the assay on OVCAR-3 ovarian, -15.5% [100 µM] (active); in the assay with HS 578T breast, 57.3% [100 µM]; with NCI/ADR-RES ovarian it was 34.5% [100 µM].

`CCOc1cc(/C=C/C(=O)CC(=O)/C=C/c2ccc(OC(=O)CNCCN(CC)CC)c(OCC)c2)ccc1OC(=O)CNCCN(CC)CC`: the growth was -42.1% (active) in the assay with SR leukemia; -52.9% (active) with RPMI-8226 leukemia; 4.23% (active) in the assay on OVCAR-8 ovarian; -34.5% (active) in the assay on OVCAR-5 ovarian; 18.1% with OVCAR-4 ovarian; 32.6% in the assay on SK-OV-3 ovarian. The growth in the assay with IGROV1 ovarian is -67.7% (active); in the assay on OVCAR-3 ovarian, 0.276% (active); in the assay on HS 578T breast, 1.48% (active); with NCI/ADR-RES ovarian, 16.3%.

On to `CCN(Cc1cccc(S(=O)(=O)[O-])c1)c1ccc(C(=C2C=CC(=[N+](CC)Cc3cccc(S(=O)(=O)O)c3)C=C2)c2ccccc2S(=O)(=O)O)cc1`, for which the growth with SR leukemia was 95.6%; with RPMI-8226 leukemia it was 100%; in the assay with OVCAR-8 ovarian, 104%; with OVCAR-5 ovarian it was 94.5%; in the assay on OVCAR-4 ovarian, 93.4%; in the assay with SK-OV-3 ovarian, 102%. Also, the growth was 110% in the assay on IGROV1 ovarian, 102% with OVCAR-3 ovarian, 106% with HS 578T breast and 102% with NCI/ADR-RES ovarian.

With `Nc1ccccc1C#Cc1ccccc1C#Cc1ccc(OCCCCCCOc2ccc(C#Cc3ccccc3C#Cc3ccccc3N)cc2)cc1`, the growth in the assay on SR leukemia is 94.7%; in the assay on RPMI-8226 leukemia it was 94%; in the assay with OVCAR-8 ovarian, 95.6%; with OVCAR-5 ovarian, 90.7%; in the assay with OVCAR-4 ovarian, 105%; in the assay on SK-OV-3 ovarian, 92.5%. The growth was -7.54% (active) in the assay with IGROV1 ovarian, 109% with OVCAR-3 ovarian, 113% in the assay on HS 578T breast and 93% in the assay on NCI/ADR-RES ovarian.

Regarding `COc1cccc(/C=N/Nc2nc3ccccc3s2)c1OC`, the growth is 45.9% in the assay with SR leukemia; 74.8% in the assay with RPMI-8226 leukemia; 76.5% in the assay on OVCAR-8 ovarian; 97.7% with OVCAR-5 ovarian; 92.2% in the assay on OVCAR-4 ovarian; 78.5% in the assay with SK-OV-3 ovarian. For the same molecule, the growth in the assay with IGROV1 ovarian is 81.9%; in the assay with OVCAR-3 ovarian it was 98.3%; in the assay on HS 578T breast it was 97.9%; in the assay on NCI/ADR-RES ovarian, 91.7%.

For `Oc1c(Cl)cc(Oc2cc(Cl)c(O)c(CN3CCOCC3)c2)cc1CN1CCOCC1`, the growth with SR leukemia was 80.2%; in the assay on RPMI-8226 leukemia, 91%; with OVCAR-8 ovarian, 94.8%; in the assay on OVCAR-5 ovarian, 98%; in the assay with OVCAR-4 ovarian it was 88.2%; in the assay on SK-OV-3 ovarian it was 101%. The growth in the assay on IGROV1 ovarian is 92.5%; with OVCAR-3 ovarian, 94.5%; in the assay with HS 578T breast it was 93.5%; in the assay with NCI/ADR-RES ovarian it was 84.8%.

In the case of `CC(=O)N1N=C(c2ccc(Nc3ccnc4cc(Cl)ccc34)cc2)CC1c1ccc(Cl)cc1` (stereo not given), the growth in the assay on SR leukemia is 2.79% (active); in the assay on RPMI-8226 leukemia, 22.3%; in the assay on OVCAR-8 ovarian, 66.9%; with OVCAR-5 ovarian, 87.9%; in the assay on OVCAR-4 ovarian, 45.2%; in the assay on SK-OV-3 ovarian, 68.1%. In addition, the growth in the assay on IGROV1 ovarian is 51.1%; in the assay on OVCAR-3 ovarian, 29.2%; with HS 578T breast, 41%; in the assay with NCI/ADR-RES ovarian it was 22.9%.

Consider `O=C1C2C(C(=O)N1CC[Se][Se]CCN1C(=O)C3C(C1=O)[C@H]1C=C[C@@H]3C1)[C@H]1C=C[C@@H]2C1` (stereo not given in full), for which the growth was 4.3% (active) with SR leukemia; -43.7% (active) with RPMI-8226 leukemia; -80.7% (active) in the assay on OVCAR-8 ovarian; -15.4% (active) in the assay with OVCAR-5 ovarian; -33.3% (active) with OVCAR-4 ovarian; -50% (active) with SK-OV-3 ovarian. Moreover, the growth was -47.2% (active) in the assay with IGROV1 ovarian, -58% (active) in the assay on OVCAR-3 ovarian, -11.4% (active) with HS 578T breast and -10.9% (active) in the assay with NCI/ADR-RES ovarian.

In the case of `COc1ccc(NC(=O)[C@@H]2C[C@H]2c2ccccc2)c(C(N)=O)c1`, the growth with SR leukemia was 77.6%; in the assay on RPMI-8226 leukemia, 100%; in the assay on OVCAR-8 ovarian, 99.1%; in the assay on OVCAR-5 ovarian it was 102%; in the assay with OVCAR-4 ovarian, 107%; in the assay with SK-OV-3 ovarian, 102%. Moreover, the growth in the assay on IGROV1 ovarian is -8.06% (active); in the assay with OVCAR-3 ovarian, 98.9%; in the assay on HS 578T breast, 102%; in the assay on NCI/ADR-RES ovarian, 99%.

`O=C(c1ccccc1)c1ccc(Oc2ccc([N+](=O)[O-])cc2[N+](=O)[O-])cc1`: the growth with SR leukemia was 14.6%; in the assay on RPMI-8226 leukemia, 35.2%; with OVCAR-8 ovarian it was 41.5%; in the assay on OVCAR-5 ovarian it was 59.9%; with OVCAR-4 ovarian it was 28.5%; in the assay on SK-OV-3 ovarian it was 99.9%. The growth with IGROV1 ovarian is 1.87% (active); with OVCAR-3 ovarian, 48.7%; in the assay on HS 578T breast, 90.7%; with NCI/ADR-RES ovarian it was 4.04% (active).

In the case of `CSc1nc2nc3c(c(-c4ccc(C)cc4)c2c(=O)[nH]1)CN(C)C/C3=C\c1ccc(C)cc1`, the growth in the assay with SR leukemia was 86.9%; in the assay on RPMI-8226 leukemia, 84.2%; in the assay on OVCAR-8 ovarian, 105%; in the assay with OVCAR-5 ovarian, 115%; in the assay with OVCAR-4 ovarian, 92.8%; in the assay on SK-OV-3 ovarian, 112%. Moreover, the growth was 96.8% in the assay on IGROV1 ovarian, 116% in the assay on OVCAR-3 ovarian, 95.8% in the assay with HS 578T breast and 94.7% in the assay on NCI/ADR-RES ovarian.

Consider `COc1cnc2c(c1)C(=O)c1c-2n(CCCN2CCOCC2)c(=O)c2cc(F)ccc12`, for which the growth was 1.17% (active) in the assay on SR leukemia; -19.2% (active) in the assay with RPMI-8226 leukemia; 0.87% (active) in the assay with OVCAR-8 ovarian; -13.2% (active) in the assay on OVCAR-5 ovarian; 15.7% with OVCAR-4 ovarian; -25.1% (active) in the assay on SK-OV-3 ovarian. The growth was 12.2% with IGROV1 ovarian, -29.9% (active) in the assay with OVCAR-3 ovarian, 12.5% with HS 578T breast and 4.01% (active) in the assay on NCI/ADR-RES ovarian.
